{"source": "PubChem BioAssay AID2284187", "about": "(EPA ToxCast)", "note": "Results filed as inconclusive are left out. Calls of active or inactive are those of the source. How the source made its calls: active means hit-call score of the fitted dose curve at least 0.9, where 1 is the maximum; inconclusive means response in the unintended direction; inactive means score below 0.9."}
{"target": "rat GHB Receptor Antagonism, Tspan17 (gene 306771) (UniProt Q4V8E0)", "sequence (Q4V8E0 whole entry, looked up)": "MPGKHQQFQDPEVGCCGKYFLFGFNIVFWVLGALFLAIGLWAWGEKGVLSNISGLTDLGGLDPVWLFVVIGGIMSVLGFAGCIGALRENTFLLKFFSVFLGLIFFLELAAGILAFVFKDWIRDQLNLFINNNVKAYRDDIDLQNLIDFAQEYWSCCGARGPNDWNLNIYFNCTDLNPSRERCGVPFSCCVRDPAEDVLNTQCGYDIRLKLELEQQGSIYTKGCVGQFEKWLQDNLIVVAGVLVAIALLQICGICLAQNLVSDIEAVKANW", "test": "ERF_FR_GPCR_rGHB: Eurofins (ERF) G Protein-Coupled Receptor (GPCR) Radioligand Binding LeadHunter Assay for rat GHB Receptor Antagonism", "experimental": "ERF_FR_GPCR_rGHB is a biochemical, single-readout assay that uses extracted gene-proteins in a cell-free assay. Measurements were taken 2 hour after chemical dosing in a 96-well plate. See GHB Rat Binding (Antagonist Radioligand) Assay, Cerep.ERF_FR_GPCR_rGHB is an assay component calculated from the ERF_FR_GPCR_rGHB assay. It is designed to measure radioligand binding using a type of binding reporter as detected by scintillation counting with radiometry technology.Data from the assay component ERF_FR_GPCR_rGHB was analyzed at the assay endpoint, ERF_FR_GPCR_rGHB, in the positive analysis fitting direction relative to DMSO as the negative control and baseline of activity. Using a type of binding reporter, loss-of-signal activity can be used to understand changes in binding as they relate to gene TSPAN17. To generalize the intended target to other relatable targets, this assay endpoint is annotated to the gpcr intended target family, where the subfamily is ghb .\nBrain cortex of Wistar derived rats weighing 175 +/- 25 g are used to prepare GHB receptors in potassium buffer pH 6.0. A 1 mg aliquot is incubated with 20 nM [3H] NCS382 for 120 minutes at 4 C. Non-specific binding is estimated in the presence of 1 mM NCS382. Membranes are filtered and washed, the filters are then counted to determine [3H] NCS382 specifically bound. […]"}
{"smiles": "O=C(/C=C/c1ccc(O)cc1)CC(=O)/C=C/c1ccc(O)cc1", "AC50": "1670 nM (active)"}
{"smiles": "COc1cc(/C=C/C(=O)CC(=O)/C=C/c2ccc(O)c(OC)c2)ccc1O", "AC50": "1590 nM (active)"}
